From the supplement of paper PMC6555819 come the findings set out here.

This assay deals with PXR homodimer (NR concentration 270 nM). The assay can be described thus: PBM binding z-score (relative to random genomic background probes); higher = stronger binding; sequences stand for … in GC…GCGATTGACAGCGTAGAATGAAGG
Put shortly:
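Probes were double-stranded and carried 34-nt variable regions with direct-repeat seeds, single-nucleotide variants, half-site ablations and random human genomic background sequences, printed on custom Agilent 4×180K protein-binding microarrays. Arrays were incubated 1 h with ligand-free nuclear receptor dimers in PBS pH 7.4, 2% milk, 0.02% Triton X-100, 1 mM DTT, 0.2 mg/mL BSA and 0.4 mg/ml salmon testes DNA. Antibodies against each partner (one per run) detected binding, and scanned fluorescence was regression-normalized. Binding z-scores use the random background probes as reference.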
TGAATGAGGTTAAAGATCTGGGAACGTGGCGTCG yielded a PBM binding z-score of -0.0436.

In the case of CTCGCAAGGTCGGTTGAGGTGAGTATACGGATAA, the PBM binding z-score was -0.0452.

CCACACAGGTGAAAGGTAACTCAGTCTGGTACGC: the PBM binding z-score was found to be 0.292.

As to CCTACTGCGCCAAGGTCATTGATCAGTCAAAGCA, the PBM binding z-score worked out at 2.48.

TCTATTAGTTGAAGTGCAACCGACGAGTCCGTTT showed a PBM binding z-score of 1.24.

As to AGAACGAGGGCAATGAGTAGATAGCACGGGTGGC, the PBM binding z-score worked out at 0.226.

On to TTGCCAAGGTGAAGGTCGTTGATCCCTCTGTAGA, for which the PBM binding z-score was -0.362.

The sequence TCTAGTTGGTCACGGAGGTCACACACGACGGGTA gave a PBM binding z-score of 1.8.

On to ACAGACAGGTTAGTGAAGGTAACTCAGCTGGACG, for which the PBM binding z-score was -0.25.

For the sequence GCGATTGGGGCAAAGCAGGTTACCATAAGGTTGG, the PBM binding z-score is -0.215.

As for ATCTCTAGGTAAGACTCCGTTCAGTGAAGAACGC, the PBM binding z-score came out at 0.0511.

CCGACTGGGCCACGAAAGGTCATTGATTCAGTGA came in with a PBM binding z-score of 0.941.

In the case of AATACAGGGTCATTGTAGGCCAGAGTACGCACAG, the PBM binding z-score was determined as 0.912.

Sequence TTACCAAGGTGAGCTGAGGTCGTGGATCCAACTC showed a PBM binding z-score of -0.246.

TCTATTAGTTGATTAGGGCAACCGCAACAGCGGA showed a PBM binding z-score of 0.274.

AGTCAAAGTTCATCTAGGTAACCTAAGATATGCT showed a PBM binding z-score of 6.67.

TCAGACAGGTGAAGGTAACGCAGGTACGCAGTCG showed a PBM binding z-score of -0.161.

For AGAATGAGGTTATATGTAGATCAGGGAAGAAAGT, the PBM binding z-score was found to be 0.891.

As to GCTCGGAGGACAAGGTCAGAGATTTGTCCGTAGA, the PBM binding z-score was -0.24.

Consider TCTGCTAGGTCAGTTGGTCAGGTAACGAGCTGCC, for which the PBM binding z-score was -0.744.

Sequence CCTCGGAGGACTACAGGAGGTCAGAGCTGCCAGA registered a PBM binding z-score of 0.121.

In turn, GGAACGACGGCAAGTTGATAGCAGAGTTTGATGG returned a PBM binding z-score of 0.0619.

The sequence ATCTCTAGGTAAAGATAGTTCTGTGAATGCAAAT came in with a PBM binding z-score of 0.184.

In the case of CGTCCAGGGTCAGAGAGGTCAGTGAATGCCGAGT, the PBM binding z-score is 9.1.

As to TCTAGTTGGTCACGGAGGTCACACCCGACGGGTA, the PBM binding z-score came out at 1.24.

TCATATAGGTAAATGCTAAGTGAAAGTCCGATCT had a PBM binding z-score of 0.372.

Regarding TCTGCTAGGTCAGCTGGTCAGCTAACGAGCTGCC, the PBM binding z-score was -1.58.

CTACCAAGGTGAACAAGGGCGTTGATTACTATTC gave a PBM binding z-score of -0.0327.

In turn, AGTCAAAGTTCAAGACGAGGTAACGTAAAGCACG registered a PBM binding z-score of 2.5.

Sequence GCTGCTAGGTCAGGTTGATCAGCTAACGGGTACG yielded a PBM binding z-score of -0.392.

CCTTACGGGTCAAGGTTTTAGCACGGGTGGTACG came in with a PBM binding z-score of -0.244.

Sequence TGAATGAGGTTATGAGATCAGGGAACGTTGCAAA showed a PBM binding z-score of 0.16.

Turning to AGAACGAGGGCACGCTGAGTTCATAGCAGAGTAG, the PBM binding z-score came out at 10.4.

AGTCAAAGTTCACTAGGTAACCTAAGATTCAGCT yielded a PBM binding z-score of 4.07.

GTACCAAGGTGAATAGGTCGTGGATGAGTAGGCG: the PBM binding z-score is -0.029.

For CTCCAAAGGTCGTGCTCAGGTGAGTATACCAAAC, the PBM binding z-score stood at 0.561.

Regarding TGATATAGGTAAACAGGTGAAAGTCCGTAAGTTA, the PBM binding z-score turned out to be 0.346.

TCTATTAGTAGATTAGGGCAACCGAAACAGCGGA returned a PBM binding z-score of 0.0465.

As to CGTCCAAGGTCATAGGAGGTCAGTGAGGACAGAT, the PBM binding z-score is 11.7.

TCTCGGAGGACACGGAAGGTCAGAGCTCGACATC came in with a PBM binding z-score of 0.114.
